E-sel TNF inh: TNF alpha driven E-selectin expression inhibition | AID 1246 | HUVEC TNFa-induced E-selectin immunofluorescence, high content | 120,000 compounds, 0.71% hits | inhibition, % at 2 µM;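 active = inhibition above the batch mean plus 3 SD, and confirmed as a hit on visual image review, cut at about 43% in these data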;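 note: 0% = TNF-stimulated DMSO wells and 100% = unstimulated control wells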
HUVEC tox TNFa: toxic to HUVEC cells under TNF alpha stimulation | HUVEC TNFalpha-stimulated, Hoechst cell count, imaging | cell count reduction, % at 2 µM | 93,000 compounds, 0.17% hits | AID 848;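 active = cell count reduction exceeding the screen mean by over 5 SD, scaled to untreated wells per plate, cut at about 78% in these data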;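 note: cells counted after 24 h of TNF alpha exposure following the 1 h pretreatment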
cytoskel mod: modifiers of cytoskeleton assembly. HUVEC TNFa F-actin phalloidin imaging, high content. AID 836. inhibition, % at 2 µM. 91,000 compounds, 0.18% hits;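 active = inhibition above the batch mean plus 3 SD and confirmed as a hit by visual image inspection, cut at about 30% in these data, passing the limit was not always enough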
VCAM1 TNFa inh: reduces TNF alpha induced VCAM1 expression in HUVEC; HUVEC TNFa-induced VCAM-1 immunofluorescence, high-content imaging; inhibition, % at 2 µM; 95,000 compounds, 0.48% hits;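 active = inhibition above the batch mean plus 3 SD, with images confirmed as a hit by eye, cut at about 37% in these data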;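 note: 0% = TNF-stimulated DMSO wells and 100% = unstimulated control wells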
PLAP activator: activators of human placental alkaline phosphatase; P05187; purified PLAP enzyme, luminescent substrate read-out; stronger effect = higher value; activation fold at 20 µM; 96,000 compounds, 1.2% hits; in the data active = activation fold above about 2
Target sequence (P05187 whole entry, looked up): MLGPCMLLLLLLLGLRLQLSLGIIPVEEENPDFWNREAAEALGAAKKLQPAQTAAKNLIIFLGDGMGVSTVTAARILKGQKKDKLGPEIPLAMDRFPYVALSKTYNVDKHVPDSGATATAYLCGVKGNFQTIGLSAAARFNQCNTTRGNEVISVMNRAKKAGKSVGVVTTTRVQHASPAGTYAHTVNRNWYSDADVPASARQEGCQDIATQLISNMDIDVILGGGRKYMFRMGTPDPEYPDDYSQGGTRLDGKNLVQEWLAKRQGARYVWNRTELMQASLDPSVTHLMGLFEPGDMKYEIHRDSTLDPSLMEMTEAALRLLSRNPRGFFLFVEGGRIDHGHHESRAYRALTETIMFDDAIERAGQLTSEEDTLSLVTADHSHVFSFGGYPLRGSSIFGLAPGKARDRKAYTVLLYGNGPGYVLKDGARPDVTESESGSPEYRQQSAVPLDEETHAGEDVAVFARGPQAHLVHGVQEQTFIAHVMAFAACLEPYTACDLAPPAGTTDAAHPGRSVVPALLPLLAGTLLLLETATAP
* hit, by the source's call; x = no result given. Sampled rows, rich in hits. Any-hit rate of the full collection: about 2%.

SMILES | E-sel TNF inh | HUVEC tox TNFa | cytoskel mod | VCAM1 TNFa inh | PLAP activator
CCc1cc(C)cc(OCCNC(=O)c2ncn[nH]2)c1 | 1.5 | -23.9 | 7.3 | 7.7 | 2*
CCN1CC(O)=C(c2nc3ccccc3s2)C1=N | 3.8 | -2.8 | 13.4 | -7.3 | 2.1*
Cc1cc(-c2c(C)[nH]n(-c3ccc(Cl)cc3)c2=O)n[nH]1 | 11.8 | -11.3 | -12.7 | -4.0 | 2*
CCOC(=O)N1CCc2c(sc3c2c(=O)n(Cc2ccccc2)c(=O)n3Cc2cccc(C)c2)C1 | 88.3* | x | x | x | x
CN1CCCN(S(=O)(=O)c2ccc(Cl)c(Cl)c2)CC1 | 99.9* | x | x | x | x
O=C(CC(c1ccccc1)c1ccccc1)Nc1ncn[nH]1 | 4.5 | -9.3 | 14.5 | 16.4 | 2.9*
CCOc1ccc(NC(=O)CN(C)CC(=O)Nc2ccccc2C#N)cc1OCC | -20.0 | -42.3 | -3.8 | 6.9 | 1.8
COc1ccc(OC)c(N2C(=O)CC(Cc3ccc(C)cc3)C2=O)c1 (centres undefined) | -13.0 | -11.2 | 2.9 | 10.9 | x
COC(=O)c1ccccc1NS(=O)(=O)c1ccc2c3c(cccc13)C(=O)N2 | 74.0* | 10.7 | -5.7 | -19.0 | 1
O=c1c(C=NCc2cccnc2)c(C(F)(F)F)[nH]n1-c1nc2ccccc2s1 | -10.8 | x | x | x | x
COc1ccc(N2CCN(S(=O)(=O)c3ccc4c(c3)OCCO4)CC2)cc1 | -8.8 | x | x | x | x
CCOC(=S)N/C(=N\S(=O)(=O)c1ccc(C)cc1)c1ccccc1 | -30.1 | -1.8 | -19.2 | 1.5 | 1.1
O=C(CN(C(=O)CNC(=O)c1ccco1)c1ccc(Cl)c(Cl)c1)NC1CCCCC1 | -11.9 | -13.1 | 15.5 | -11.8 | 1.3
COc1ccc(NC(=S)N2C3CCC2CC(NC(=O)NC24CC5CC(CC(C5)C2)C4)C3)c(OC)c1 (centres undefined) | 10.1 | -14.8 | 31.5 | -0.1 | 2.5*
CCOc1cc(CNCc2ccccn2)ccc1OCC(=O)NC1CCCCC1 | -2.7 | -20.2 | 9.3 | 4.5 | 2*
Cc1cc2nc(-c3cccnc3SCC(=O)NCc3ccco3)[nH]c2cc1C | -11.3 | x | x | x | x
COC(=O)c1ccc(OCC2c3cc(OC)c(OC)cc3CCN2C(=O)c2ccco2)cc1 (centres undefined) | -13.8 | -20.0 | x | 19.0 | 1.1
Nn1c(SCc2nc3ccccc3[nH]2)nnc1C1CCCCC1 | -11.3 | 18.7 | -9.8 | -16.4 | 2.1*
CCOC(=O)/C=C/C(=O)OCC(=O)Nc1ccc(Cl)cc1Cl | -2.1 | x | x | x | x
COc1ccc2nc(Nc3nc(CSc4nnnn4-c4ccccc4)cc(=O)[nH]3)nc(C)c2c1 | 49.2 | -11.4 | 7.8 | 11.6 | 2.2*
Cc1cc2cc(CCNC(=O)c3cccs3)c(=O)[nH]c2cc1C | 6.0 | x | x | x | x
Cc1nn(-c2ccccc2)c(Cl)c1CN(C(=O)CCl)c1cccc2ccccc12 | 95.8* | x | x | x | x
CCCn1cnc2cc(NCc3cccc(OC)c3O)ccc21 | -27.6 | -16.9 | -20.3 | 6.9 | 2.7*
Cc1nnc2n(C3CCCCC3)c(=O)c3c4c(sc3n12)CCC4 | x | -26.1 | -15.7 | 2.8 | 0.9
CCCc1cc2c(=O)c(-c3cscn3)c(C(=O)OCC)oc2cc1O | -4.3 | x | x | x | x
SMILES | E-sel TNF inh | HUVEC tox TNFa | cytoskel mod | VCAM1 TNFa inh | PLAP activator
CC1=C([N+](=O)[O-])C(c2cccc(Br)c2)C2=C(N1)c1ccccc1C2=O (centres undefined) | -33.2 | 73.8 | -3.0 | 93.0* | 1
COc1cccc(C(=O)COc2cccc(NC(=O)c3cccc([N+](=O)[O-])c3)c2)c1 | 19.4 | 66.1 | 3.5 | 48.6* | 1
Cc1ccccc1CN(c1ccc(C(=O)Nc2ccccc2C(=O)N2CCCC2)cc1)S(C)(=O)=O | 6.8 | -22.6 | -6.6 | 28.0 | 2*
O=c1cc(CO)oc(CN2CCN(c3ccccc3)CC2)c1O | 1.6 | 86.1* | -12.1 | 15.5 | 1
CCOc1cc(CNc2ncnc3nc[nH]c23)ccc1OC | -23.7 | x | x | x | 2.2*
Cc1ccc(C2CC2c2n[nH]c(=S)n2-c2ccc(C)cc2)cc1 (centres undefined) | -15.1 | -34.0 | 11.3 | 3.3 | 2.1*
CCCOC(=O)c1ccc(Cl)c(NC(=O)c2ccc(-c3ccccc3)cc2)c1 | 99.9* | -13.4 | -2.2 | 9.8 | 1
Cc1ccc(-n2c(C3CC3c3ccc(Cl)cc3)n[nH]c2=S)cc1 (centres undefined) | -4.4 | -8.6 | 7.6 | 6.8 | 1.1
Cc1cccc(OCCCCc2c(C)n[nH]c2C)c1C | x | -29.2 | 14.3 | -4.9 | 2.4*
N/C(Cc1cccs1)=N\OC(=O)COc1ccccc1Cl | -5.2 | -9.3 | 3.8 | -15.7 | 1
O=C(CSc1ncccc1-c1nc2ccccc2[nH]1)NCc1ccco1 | 6.5 | -32.4 | 38.3 | 12.2 | 2*
Cc1cc2nc(CCN(C(=S)NCC(C)C)C3CCCC3)[nH]c2cc1C | -11.9 | -15.0 | 8.9 | 24.4 | 2.4*
Cc1cc(S(=O)(=O)NC2CCCCC2)ccc1OCC(=O)NCc1ccccn1 | 6.0 | -33.1 | 11.2 | 11.3 | 1
O=C(Cn1nnc(-c2ccc(Cl)cc2)n1)NC1CCN(Cc2ccccc2)CC1 | 99.9* | -18.5 | 21.1 | -16.1 | 1.5
CN(C)S(=O)(=O)c1cc(NC(=O)CSc2nn(-c3ccc(Cl)cc3)c(=S)s2)ccc1Cl | 71.7* | x | x | x | x
O=C(O)c1ccc(-c2ccccn2)s1 | 6.4 | x | x | x | x
Brc1ccccc1-c1nnc(CSc2nnnn2-c2ccccc2)o1 | 4.7 | -2.8 | -5.9 | -5.7 | 2.1*
CC(=O)Oc1ccc(/C=N/NC(=S)Nc2ccccc2)cc1 | 18.6 | x | x | x | x
COc1cc(S(=O)(=O)N(Cc2ccccc2)Cc2ccccn2)ccc1-n1cnnn1 | 20.1 | -3.4 | -5.5 | -1.4 | x
Cc1ccccc1NC(=O)NCCCN1CCN(c2ccccc2)CC1 | 16.0 | -9.8 | -7.6 | 11.0 | 2.8*
CCc1nnc(NC(=O)C2c3ccccc3Oc3ccccc32)s1 | -18.3 | -16.3 | 46.4* | -23.2 | x
Cc1ccc(NC(=O)NNC(=O)C2CC(c3cccnc3)=NO2)cc1 (centres undefined) | -17.9 | -0.6 | 21.2 | 2.5 | 2*
Cc1cc(NC(=O)CSc2nc(-c3ccco3)cc(C(F)(F)F)n2)no1 | -1.6 | 45.8 | -9.7 | 52.7* | x
O=C(NCc1ccccn1)C(C(=O)c1ccc(F)cc1)n1ccccc1=O (centres undefined) | -4.3 | 22.0 | 19.6 | 11.2 | 0.9
COc1ccc(NC(=O)c2cc3c(-c4ccc(OC)c(OC)c4)nn(C)c3s2)cc1OC | x | 3.3 | -19.4 | 6.6 | 2.3*
SMILES | E-sel TNF inh | HUVEC tox TNFa | cytoskel mod | VCAM1 TNFa inh | PLAP activator
Cn1nnnc1SCc1nc2ccccc2[nH]1 | 2.2 | -15.3 | -20.4 | 17.7 | 0.9
Cc1ccc(OCCCC(=O)Nc2ccc(N3CCOCC3)cc2)c(C)c1 | -16.0 | 6.0 | 2.8 | -4.1 | 1
c1ccc(CNc2ncnc3nc[nH]c23)cc1 | 26.4 | -9.6 | -13.1 | -0.8 | 2*
O=C(NC1CCCCCC1)c1cc(-c2ccccn2)nc2ccccc12 | -12.2 | x | x | x | x
COc1cccc(C(=O)Nc2cccc(OC(C)=O)c2)c1 | -5.9 | -7.8 | 20.3 | -3.1 | 0.9
Cc1c(C(=O)OCC(C)C)[nH]c2c1C(=O)CC(c1ccco1)C2 (centres undefined) | x | 64.3 | 21.0 | 67.3* | 1.1
Cc1cc(C)c(S(=O)(=O)Nc2ccc3c4c(cccc24)CC3)c(C)c1 | 15.0 | 57.2 | -23.7 | 88.6* | 1.2
COc1cccc(C(=O)Nc2ccc(C(F)(F)F)n(C)c2=O)c1 | -1.1 | x | x | x | x
COc1ccccc1-c1nnc(Sc2nc([N+](=O)[O-])nn2C)o1 | x | 13.0 | 1.9 | 25.4 | 0.9
COc1ccc2nc(C)[nH]c(=O)c2c1 | 44.4 | -19.5 | -16.6 | -7.6 | 0.9
Cc1cc(NC(=O)CCSc2nc(-c3ccco3)cc(C(F)(F)F)n2)no1 | 8.7 | -11.9 | -11.3 | -4.4 | 0.8

Screening data as filed in PubChem.
